Measured values as given in PubChem BioAssay (EPA / NIEHS).
The source made the active and inactive calls. Rule for the calls: active = hit-call score of the fitted dose curve at least 0.9, where 1 is the maximum; inactive = score below 0.9.

Read-out: Plasminogen activator inhibitor-1 (PAI1), SERPINE1 (gene 5054)
Assay: BSK_BE3C_PAI1: BioMAP Diversity Plus: BE3C Assay for Plasminogen activator inhibitor-1 (PAI1) Biomarker Activity (AID 2283037)
Conditions: primary human bronchial epithelial cells; actives raise or lower the signal
How it was run: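 Human primary bronchial epithelial cells were exposed to chemical for 24 h, then PAI-1 was quantified by ELISA. Activity was fitted bidirectionally relative to the DMSO negative control baseline.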

SMILES	AC50	outcome
CCN(CC)CCOc1ccc(C(=C(Cl)c2ccccc2)c2ccccc2)cc1	26.1 µM (active)	–
CC(C)COC(=O)CCCCC(=O)OCC(C)C	–	inactive
O=C(O)CN(CC(=O)O)CC(=O)O	–	inactive
CS(=O)(=O)c1ccc([C@@H](C[C@H]2CCC(=O)C2)C(=O)Nc2cnccn2)cc1Cl	–	inactive
CCCCCCC(C=O)=Cc1ccccc1	–	inactive

Read-out: urokinase plasminogen activator (uPA), PLAU (gene 5328)
Assay: BSK_BE3C_uPA: BioMAP Diversity Plus: BE3C Assay for urokinase plasminogen activator (uPA) Biomarker Activity (AID 2283038);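 for outcome: uPA protein level quantified by ELISA in cell cultures; uPA read one day after compound addition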
Conditions: primary human bronchial epithelial cells; actives raise or lower the signal
How it was run: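 ELISA for uPA on human primary bronchial epithelial cultures 24 h post-treatment, gain or loss against DMSO. Parallel SRB staining (0.1% after 10% TCA fixation, 560 nm) assessed overt cytotoxicity.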

SMILES	AC50	outcome
O=C(N[C@@H](c1ccccc1)[C@@H]1CCCCN1)c1cccc(C(F)(F)F)c1Cl	28.7 µM (active)	–
COc1ccc(OC(F)(F)F)cc1CN[C@H]1CCCN[C@H]1c1ccccc1	20 µM (active)	–
CCCCCCCCCCCCCCCCO	–	inactive
CC1=C(C)S(=O)(=O)CCS1(=O)=O	–	inactive
O=C(O)c1cccnc1	–	inactive
CC(=O)OCC(COC(C)=O)OC(C)=O	–	inactive
CC(=O)O	–	inactive
Oc1ccc(O)cc1	7.83 µM (active)	–
O=C1CCCCC1	–	inactive
C/C=C/C=C/C(=O)O	–	inactive
CCCCC(CC)COP(=O)(OCC(CC)CCCC)OCC(CC)CCCC (configuration not stated)	–	inactive
CC(=O)S[C@H](C(=O)N[C@H]1Cc2ccccc2[C@H]2CCC[C@@H](C(=O)O)N2C1=O)C(C)C	–	inactive
CN(C)C(=O)NC1(c2ccccc2)CCN(CCC[C@]2(c3ccc(Cl)c(Cl)c3)CCCN(C(=O)c3ccccc3)C2)CC1	–	inactive
CCCCCCCCCC[N+](C)(C)[O-]	–	inactive
CC(C)c1cccc(C(C)C)c1NC(=O)NS(=O)(=O)c1cc(C(C)(C)O)co1	–	inactive
OCC(O)CO	–	inactive
Nc1nc(Cl)nc2c1ncn2[C@H]1C[C@H](O)[C@@H](CO)O1	–	inactive
CCCCCCCC(=O)OC	–	inactive
N[C@@H](Cc1c[nH]c2ccccc12)C(=O)O	–	inactive
CCCC(=O)O	–	inactive
Cc1cn([C@H]2C=C[C@@H](CO)O2)c(=O)[nH]c1=O	–	inactive
O=NO	–	inactive
Oc1ccccc1O	–	inactive
Cc1cc(SC2=C(O)C[C@@](CCc3ccc(N)cc3)(C(C)C)OC2=O)c(C(C)(C)C)cc1CO	–	inactive
CCN(CC)CCOc1ccc(C(=C(Cl)c2ccccc2)c2ccccc2)cc1	26 µM (active)	–
CC(C)COC(=O)CCCCC(=O)OCC(C)C	–	inactive
O=C(O)CN(CC(=O)O)CC(=O)O	–	inactive
CS(=O)(=O)c1ccc([C@@H](C[C@H]2CCC(=O)C2)C(=O)Nc2cnccn2)cc1Cl	–	inactive
CCCCCCC(C=O)=Cc1ccccc1	–	inactive

Read-out: Urokinase-type plasminogen activator receptor (uPAR), PLAUR (gene 5329)
Assay: BSK_BE3C_uPAR: BioMAP Diversity Plus: BE3C Assay for Urokinase-type plasminogen activator receptor (uPAR) Biomarker Activity (AID 2283039);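 for outcome: uPAR protein level measured by ELISA on the cells; cells exposed to compound for one day before measurement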
Conditions: primary human bronchial epithelial cells; actives raise or lower the signal
How it was run: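 Primary human bronchial epithelial cells were dosed with chemical and harvested 24 h later; uPAR was quantified by ELISA. Activity was fitted bidirectionally against DMSO as negative control and baseline.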

SMILES	AC50	outcome
O=C(N[C@@H](c1ccccc1)[C@@H]1CCCCN1)c1cccc(C(F)(F)F)c1Cl	33.3 µM (active)	–
COc1ccc(OC(F)(F)F)cc1CN[C@H]1CCCN[C@H]1c1ccccc1	–	inactive
CCCCCCCCCCCCCCCCO	–	inactive
CC1=C(C)S(=O)(=O)CCS1(=O)=O	–	inactive
O=C(O)c1cccnc1	–	inactive
CC(=O)OCC(COC(C)=O)OC(C)=O	–	inactive
CC(=O)O	–	inactive
Oc1ccc(O)cc1	–	inactive
O=C1CCCCC1	–	inactive
C/C=C/C=C/C(=O)O	–	inactive
CCCCC(CC)COP(=O)(OCC(CC)CCCC)OCC(CC)CCCC (configuration not stated)	–	inactive
CC(=O)S[C@H](C(=O)N[C@H]1Cc2ccccc2[C@H]2CCC[C@@H](C(=O)O)N2C1=O)C(C)C	–	inactive
CN(C)C(=O)NC1(c2ccccc2)CCN(CCC[C@]2(c3ccc(Cl)c(Cl)c3)CCCN(C(=O)c3ccccc3)C2)CC1	–	inactive
CCCCCCCCCC[N+](C)(C)[O-]	–	inactive
CC(C)c1cccc(C(C)C)c1NC(=O)NS(=O)(=O)c1cc(C(C)(C)O)co1	–	inactive
OCC(O)CO	–	inactive
Nc1nc(Cl)nc2c1ncn2[C@H]1C[C@H](O)[C@@H](CO)O1	–	inactive
CCCCCCCC(=O)OC	–	inactive
N[C@@H](Cc1c[nH]c2ccccc12)C(=O)O	–	inactive
CCCC(=O)O	–	inactive
Cc1cn([C@H]2C=C[C@@H](CO)O2)c(=O)[nH]c1=O	–	inactive
O=NO	–	inactive
Oc1ccccc1O	–	inactive
Cc1cc(SC2=C(O)C[C@@](CCc3ccc(N)cc3)(C(C)C)OC2=O)c(C(C)(C)C)cc1CO	–	inactive
CCN(CC)CCOc1ccc(C(=C(Cl)c2ccccc2)c2ccccc2)cc1	26.3 µM (active)	–
CC(C)COC(=O)CCCCC(=O)OCC(C)C	–	inactive
O=C(O)CN(CC(=O)O)CC(=O)O	–	inactive
CS(=O)(=O)c1ccc([C@@H](C[C@H]2CCC(=O)C2)C(=O)Nc2cnccn2)cc1Cl	–	inactive
CCCCCCC(C=O)=Cc1ccccc1	–	inactive

Read-out: Interleukin-6 (IL6), IL6 (gene 3569)
Assay: BSK_CASM3C_IL6: BioMAP Diversity Plus: CASM3C Assay for Interleukin-6 (IL6) Biomarker Activity for (AID 2283040)
Conditions: primary human coronary artery smooth muscle cells; actives raise or lower the signal

SMILES	outcome	AC50
O=C(N[C@@H](c1ccccc1)[C@@H]1CCCCN1)c1cccc(C(F)(F)F)c1Cl	inactive	–
COc1ccc(OC(F)(F)F)cc1CN[C@H]1CCCN[C@H]1c1ccccc1	inactive	–
CCCCCCCCCCCCCCCCO	inactive	–
CC1=C(C)S(=O)(=O)CCS1(=O)=O	inactive	–
O=C(O)c1cccnc1	inactive	–
CC(=O)OCC(COC(C)=O)OC(C)=O	inactive	–
CC(=O)O	inactive	–
Oc1ccc(O)cc1	inactive	–
O=C1CCCCC1	inactive	–
C/C=C/C=C/C(=O)O	inactive	–
CCCCC(CC)COP(=O)(OCC(CC)CCCC)OCC(CC)CCCC (configuration not stated)	inactive	–
CC(=O)S[C@H](C(=O)N[C@H]1Cc2ccccc2[C@H]2CCC[C@@H](C(=O)O)N2C1=O)C(C)C	inactive	–
CN(C)C(=O)NC1(c2ccccc2)CCN(CCC[C@]2(c3ccc(Cl)c(Cl)c3)CCCN(C(=O)c3ccccc3)C2)CC1	inactive	–
CCCCCCCCCC[N+](C)(C)[O-]	inactive	–
CC(C)c1cccc(C(C)C)c1NC(=O)NS(=O)(=O)c1cc(C(C)(C)O)co1	inactive	–
OCC(O)CO	inactive	–
Nc1nc(Cl)nc2c1ncn2[C@H]1C[C@H](O)[C@@H](CO)O1	inactive	–
CCCCCCCC(=O)OC	inactive	–
N[C@@H](Cc1c[nH]c2ccccc12)C(=O)O	inactive	–
CCCC(=O)O	inactive	–
Cc1cn([C@H]2C=C[C@@H](CO)O2)c(=O)[nH]c1=O	inactive	–
O=NO	inactive	–
Oc1ccccc1O	inactive	–
Cc1cc(SC2=C(O)C[C@@](CCc3ccc(N)cc3)(C(C)C)OC2=O)c(C(C)(C)C)cc1CO	inactive	–
CCN(CC)CCOc1ccc(C(=C(Cl)c2ccccc2)c2ccccc2)cc1	–	31.6 µM (active)
CC(C)COC(=O)CCCCC(=O)OCC(C)C	inactive	–
O=C(O)CN(CC(=O)O)CC(=O)O	inactive	–
CS(=O)(=O)c1ccc([C@@H](C[C@H]2CCC(=O)C2)C(=O)Nc2cnccn2)cc1Cl	inactive	–
CCCCCCC(C=O)=Cc1ccccc1	inactive	–
